According to PubChem BioAssay (NCI):
“And” between values parts separate entries of the source, which are not always exact repeats. Identical values can stand only once. Compounds without any hit were thinned out: in the full panel of roughly 83,000, 20% have a hit.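 96-well plates, one dose, 48 hours. Percent growth reported; active if below 10.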 The source made the active and inactive calls.

What follows are compounds tested on MDA-MB-468 breast (assay: NCI-60 one-dose screen, 48 h (100 = growth as untreated, 0 = no growth, -100 = all killed)). Conditions: 10 µM unless noted.

Compound	growth
CC[n+]1c(-c2ccccc2)c2cc(N)ccc2c2ccc(N)cc21	-62.8% (active)
COC(=O)C[Se]C(=O)c1ccccc1OC(C)=O	34.8% (inactive)
COc1ccc(/C=C\c2cc(OC)c(OC)c(OC)c2)cc1N/C=C\C(=O)c1c[nH]c2ccccc12	11.3% (inactive)
C#CC1(O)CCC2(C)C(CCC3C4CCC(=O)C4(C)CCC32)C1 (stereo not given)	86.3% (inactive)
Oc1ccccc1-c1ccccc1	105% (inactive) and 103% (inactive)
